An excerpt weighted towards active compounds, which were near 11% of everything screened.
ALDH1A1 block = blocks purified human ALDH1A1 activity. Potency, µM (titrated, usually from 75.3 µM), hits mostly inhibitors. AID 1030. P00352. Purified ALDH1A1, NADH fluorescence, propionaldehyde substrate. 220,000 compounds, 7.3% hits
HPGD inh = inhibitors of human 15-hydroxyprostaglandin dehydrogenase (HPGD); P15428; purified HPGD, NADH fluorescence kinetic, PGE2 substrate; Potency, µM, hits mostly inhibitors; 150,000 compounds, 4.3% hits; AID 894
Target sequence (P15428 whole entry, looked up): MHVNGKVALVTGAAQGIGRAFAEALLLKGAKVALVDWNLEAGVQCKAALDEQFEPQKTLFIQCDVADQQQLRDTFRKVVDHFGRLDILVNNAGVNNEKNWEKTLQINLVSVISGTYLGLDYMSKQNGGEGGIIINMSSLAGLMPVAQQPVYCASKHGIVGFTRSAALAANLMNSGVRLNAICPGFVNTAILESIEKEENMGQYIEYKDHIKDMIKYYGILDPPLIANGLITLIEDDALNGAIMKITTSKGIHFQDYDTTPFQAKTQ
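20 nM HPGD preincubated 15 min at room temperature with compound in 50 mM Tris-HCl pH 8, 0.01% Tween 20. Started with 1 mM NAD+ and 30 uM prostaglandin E2; NADH fluorescence (360/450 nm) read 5 times over 30-s intervals, last minus first.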
PNC inhibitor = perinucleolar compartment assembly inhibition | PC3M PTB-GFP, PNC prevalence imaging, 16 h; stronger effect = lower value | AID 2417 | activity change (PNC), negative = inhibition, % at 10 µM | 140,000 compounds, 3.1% hits;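 active = readout at or below -70, meaning at least 70% loss of cells showing the perinucleolar compartment, a nuclear body marking cancer cells; inconclusive = readout between -30 and a set limit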
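Read-out is percentage of cells bearing a perinucleolar compartment, from automated 20x imaging of fixed, Hoechst-stained PC3M PTB-GFP cells. Cells were seeded 4 h, then exposed 16 h to compound (23 nl of library stock) in duplicate plates.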
Numbers stand for hits; i = inactive; ? = inconclusive; nt = no result shown; [ ] = remark or other dose. Unless noted, calls follow the shape of the dose curve; as a rule, active = well fitted inhibition curve with a large enough effect (not every such curve was filed as active); inconclusive = small, poorly fitted or top-dose-only effect, or another doubt; inactive = no such curve, though single readings can be large or run the other way.

SMILES | ALDH1A1 block | HPGD inh | PNC inhibitor
CC(=O)c1c(C)n(CC(=O)NCc2ccco2)c2ccccc12 | i | nt | nt
CC(C)C[C@@H](CC(=O)N[C@@H](CCC(=O)O)CC(=O)O)NC(=O)[C@@H]1CNCC[C@H]1NC(=O)C[C@@H](NC(=O)C[C@H](CO)NC(=O)[C@@H]1CCCC[C@H]1N)C(C)C | i | i | nt
Cc1ccccc1C(=O)Nc1cccc(-c2ccc3nncn3n2)c1 | 14µM | nt | nt
Cc1[nH]n(-c2nc(-c3ccc(Cl)cc3)cs2)c(=O)c1N=Nc1ccc(O)cc1 | i | nt | nt
CCCCn1c(=O)c2ccccc2c2ccccc2c1=O | i | i | i
Cc1nc(NS(=O)(=O)c2ccccc2)sc1NC(=O)OC(C)C | ? | i | i
N#Cc1c(NC(=S)NC(=O)c2ccccc2)sc2c1CCC2 | 14µM | i | i
COc1ccccc1N1CCN(C(=O)c2cc3sccc3n2C)CC1 | i | i | i
O=C(c1ccc(Cl)nc1)N1CCc2ccccc2C1 | i | 7.9µM | ?
O=C(CC(Nc1ccccc1)C(=O)O)c1ccccc1 (stereo not drawn) | 1.78µM | i | i
CCOc1ccc(CNc2ccc(N3CCCC3)cc2)cc1 | 7.94µM | i | i
Cc1ccc(OCc2nnc(SC(C)C(=O)O)n2Cc2ccccc2)cc1 (stereo not drawn) | i | nt | nt
O=C(c1ccncc1)N1CCC2(CCCN(Cc3ccccc3)C2)CC1 | i | i | nt
COc1ccc(NC(=O)C2CCC(CNc3c(N4CCC(C)CC4)c(=O)c3=O)CC2)cc1OC (stereo not drawn) | i | ? | i
CCOC(=O)c1cn(CC(=O)Nc2ccc(OC)cc2OC)nn1 | i | nt | nt
O=C(Nc1ccc(NC(=O)c2ccco2)nc1)c1cccnc1 | i | i | -100
COc1ccc(-c2nc3ccccc3c(=O)n2NC(=S)N(C)C)cc1 | 3.98µM | 14.1µM | i
Cc1c(-n2c(SCC(=O)O)nnc2-c2ccccc2Cl)c(=O)n(-c2ccccc2)n1C | i | i | -97
CCc1nnc(NS(=O)(=O)c2ccc(N/C=C/C(=O)c3ccc(C)cc3)cc2)s1 | ? | 18µM | i
O=S(=O)(Nc1ncccn1)c1ccc(NC(=S)Nc2ccccc2Cl)cc1 | i | nt | nt
Cc1ccc(-n2c(C)nc3oc4ccccc4c(=O)c3c2=O)cc1 | 28µM | ? | i
O=C(c1ccco1)N1CCN(C2CC(=O)N(c3ccccc3)C2=O)CC1 (stereo not drawn) | 20µM | i | i
O=C(O)c1cc(=O)[nH]c(=S)[nH]1 | i[13.5 µM] | i | nt
CCN1C(=O)[C@H]2[C@H]3[C@H](O)[C@H](O)C/C(=N\O[C@H](C)c4cn([C@H](CO)Cc5ccccc5)nn4)[C@@H]3CC[C@H]2C1=O | i | i | ?
COC(=O)CNC(=O)C1(C)C=CC2(CCCCC2)N1C(=O)OC (stereo not drawn) | i | i | nt
SMILES | ALDH1A1 block | HPGD inh | PNC inhibitor
CC(C)(C)NC[C@@H](O)COc1ccccc1C1CCCC1 | i | i | nt
C=CC(=O)N1C(=O)c2ccccc2S1(=O)=O | i | i | nt
c1cc(CSSCc2ccncc2)ccn1 | 4µM | i | nt
COCCNC(=O)[C@@]1(Cc2ccccc2)C=C[C@@H](C)N1C(=O)OC | i | i | nt
CN1CCN(CC(O)COc2ccc(C34CC5CC(CC(C5)C3)C4)cc2)CC1 (stereo not drawn) | i | nt | nt
CCOC(=O)c1ccc[n+](CC(=O)c2ccccc2)c1 | i | i | i
COc1ccc(-c2cc(=O)oc3cc(OC(=O)C4CCCCC4)ccc23)cc1 | i | ? | ?
CCOC(=O)N1CCN(c2ncnc3c2[nH]c2ccc(F)cc23)CC1 | i | i | i
COc1cc(C2CC(=O)Nc3cc(C)c(C)cc32)cc(OC)c1OC (stereo not drawn) | i | i | i
Cc1cc([N+](=O)[O-])ccc1NCc1ccccc1[N+](=O)[O-] | 17.8µM | nt | nt
CN(C)CCCNC(=O)c1cc(C(=O)c2ccc(F)cc2)c[nH]1 | i | nt | nt
O=c1[nH]c(Cc2cccs2)nc2scc(-c3ccc(Cl)cc3)c12 | i | nt | nt
Cc1cc(NC(=O)CSc2nc3ccccc3c(=O)n2C2CCCC2)no1 | i | i | -82.8
COc1ccccc1NS(=O)(=O)c1cc(NC(=O)c2ccc3c(c2)OCCO3)ccc1C | ? | i | i
CSc1ccc(C2C(C#N)=C(N)N(c3ccccc3)C3=C2C(=O)CCC3)cc1 (stereo not drawn) | ? | i | i
O=C(N/N=C\c1ccccc1OCc1ccccc1)c1ccco1 | i | i | ?
